Test results reported in PubChem BioAssay AID1159580 (chemical genetic matrix, 2015).
Where “and” joins values, the source holds several entries; their conditions need not be identical. Equal values may be shown once. Screen size: about 5,500 compounds; about 2,000 (36%) were called active. Another 18% or so got no clear call; they are omitted. No stated cut-off is given here; in the data, active means normalized growth mostly below about 0.91 (no sharp cut-off); inconclusive means no clear call, values can overlap the other calls; inactive means mostly above about 0.92. The list shows a part of the results.

Assay: chemical genetic growth profiling, strain panel (AID 1159580);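 further: tested at 20 µM; growth read once vehicle control cultures reached saturation at 30 °C; 1 = growth at the plate median or of vehicle wells; lower values mean less growth of the strain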
Conditions: S. cerevisiae deletion strains, growth OD

Measured: normalized growth

NNCCc1ccccc1
inactive: locus YAL013W, strain DEP1, active compounds read low 1 | locus YAL021C, strain ccr4, active compounds read low 1.01 | locus YAL026C, strain drs2, active compounds read low 1.02 | locus YAL030W, strain snc1, active compounds read low 1.01 | locus YAL040C, strain CLN3, active compounds read low 1.04 | locus YBL061C, strain skt5, active compounds read low 1.01 | locus YBR009C, strain hhf1, active compounds read low 1.01 | locus YBR021W, strain FUR4, active compounds read low 0.997 | locus YBR023C, strain chs3, active compounds read low 1.01 | locus YBR171W, strain sec66, active compounds read low 1.02 | locus YBR229C, strain ROT2, active compounds read low 0.954 | locus YBR231C, strain swc5, active compounds read low 1.01 | locus YBR279W, strain paf1, active compounds read low 1.01 | locus YCL011C, strain gbp2, active compounds read low 1.01 | locus YCL016C, strain dcc1, active compounds read low 1.01 | locus YCL029C, strain bik1, active compounds read low 0.968 | locus YCL061C, strain MRC1 (second series), active compounds read low 1.01 | locus YCL061C, strain MRC1, active compounds read low 1.01 | locus YCL069W, strain vba3, active compounds read low 1 | locus YCR088W, strain abp1, active compounds read low 1.01 | locus YDL005C, strain med2, active compounds read low 1.01 | locus YDL035C, strain GPR1, active compounds read low 0.973 | locus YDL040C, strain nat1, active compounds read low 1 | locus YDL074C, strain BRE1, active compounds read low 0.946 | locus YDL101C, strain DUN1, active compounds read low 0.975 | locus YDL134C, strain PPH21, active compounds read low 0.994 | locus YDL185W, strain tfp1, active compounds read low 0.98 | locus YDL192W, strain arf1, active compounds read low 0.986 | locus YDR001C, strain nth1, active compounds read low 1 | locus YDR069C, strain doa4, active compounds read low 1 | locus YDR101C, strain arx1, active compounds read low 0.985 | locus YDR137W, strain rgp1, active compounds read low 1.02 | locus YDR150W, strain NUM1, active compounds read low 0.996 | locus YDR159W, strain sac3, active compounds read low 1.01 | locus YDR162C, strain NBP2, active compounds read low 0.991 | locus YDR195W, strain ref2 0.997 | locus YDR297W, strain sur2, active compounds read low 1 | locus YDR318W, strain mcm21, active compounds read low 0.991 | locus YDR334W, strain swr1, active compounds read low 0.999 | locus YDR335W, strain msn5, active compounds read low 1.01 | locus YDR363W, strain ESC2, active compounds read low 1.06 | locus YDR388W, active compounds read low 0.991 | locus YDR392W, strain spt3, active compounds read low 0.93 | locus YDR502C, strain sam2, active compounds read low 0.994 | locus YEL003W, strain gim4, active compounds read low 0.997 | locus YEL037C, strain rad23, active compounds read low 1.01 | locus YEL061C, strain CIN8 (second series), active compounds read low 1.01 | locus YEL061C, strain CIN8, active compounds read low 0.98 | locus YER002W, strain NOP16, active compounds read low 0.998 | locus YER015W, strain faa2, active compounds read low 0.994 | locus YER016W, strain bim1, active compounds read low 1.01 | locus YER110C, active compounds read low 0.952 | locus YER111C, strain swi4, active compounds read low 1.01 | locus YER155C, strain BEM2 (second series), active compounds read low 1 | locus YER155C, strain BEM2, active compounds read low 1 | locus YER167W, strain BCK2, active compounds read low 0.99 | locus YFR010W, strain ubp6, active compounds read low 0.989 | locus YGL078C, strain dbp3, active compounds read low 0.995 | locus YGL086W, strain mad1, active compounds read low 0.976 | locus YGL167C, strain pmr1, active compounds read low 1.01 | locus YGL173C, strain kem1, active compounds read low 1.01 | locus YGL227W, strain vid30, active compounds read low 1.02 | locus YGL240W, strain doc1, active compounds read low 1 | locus YGL248W, strain PDE1, active compounds read low 0.979 | locus YGL253W, strain hxk2, active compounds read low 1.01 | locus YGR078C, strain PAC10, active compounds read low 1.01 | locus YGR135W, strain pre9, active compounds read low 0.982 | locus YGR229C, strain SMI1, active compounds read low 0.985 | locus YGR252W, strain gcn5, active compounds read low 0.898 | locus YHR013C, strain ard1, active compounds read low 1.02 | locus YHR027C, strain rpn1, active compounds read low 1 | locus YHR030C, strain SLT2, active compounds read low 0.996 and 0.983 | locus YHR079C, strain IRE1 (second series), active compounds read low 0.991 | locus YHR079C, strain IRE1, active compounds read low 0.965 | locus YHR094C, strain hxt1, active compounds read low 0.99 | locus YHR129C, strain ARP1, active compounds read low 0.981 | locus YHR142W, strain chs7, active compounds read low 1.02 | locus YHR200W, strain rpn10, active compounds read low 0.989 | locus YIL066C, strain RNR3, active compounds read low 0.978 | locus YIL073C, strain SPO22, active compounds read low 0.992 | locus YIL125W, strain kgd1, active compounds read low 0.996 | locus YIR030C, strain dcg1, active compounds read low 0.981 | locus YJL092W, strain hpr5, active compounds read low 1 | locus YJL095W, strain BCK1 (second series), active compounds read low 1.01 | locus YJL095W, strain BCK1, active compounds read low 0.987 and 0.984 | locus YJL115W, strain asf1, active compounds read low 1.01 | locus YJL129C, strain trk1, active compounds read low 1.01 | locus YJL134W, strain LCB3, active compounds read low 0.993 | locus YJL154C, strain vps35, active compounds read low 1.01 | locus YJL164C, strain tpk1, active compounds read low 1 | locus YJL166W, strain qcr8, active compounds read low 1.01 | locus YJL168C, strain set2, active compounds read low 0.985 | locus YJL187C, strain SWE1 (second series), active compounds read low 0.976 | locus YJL187C, strain SWE1, active compounds read low 1.01 | locus YJR043C, strain POL32, active compounds read low 0.988
